# Test results as given in PubChem BioAssay (EPA / NIEHS).
# Records with an inconclusive call do not appear. Activity calls are given as the source filed them. The calls were made as follows: active = hit-call score of the fitted dose curve at least 0.9, where 1 is the maximum; inconclusive = response in the unintended direction; inactive = score below 0.9.
# Columns and labels:
# [1] = molecular target: human Protein Tyrosine Phosphatase Receptor Type F (PTPRF), PTPRF (gene 5792) (UniProt P10586); assay: NVS_ENZ_hPTPRF: NovaScreen (NVS) Enzymatic Assay for human Protein Tyrosine Phosphatase Receptor Type F (PTPRF) (AID 2283213)
# Sequence of human Protein Tyrosine Phosphatase Receptor Type F (PTPRF), PTPRF (gene 5792) (P10586 whole entry, looked up): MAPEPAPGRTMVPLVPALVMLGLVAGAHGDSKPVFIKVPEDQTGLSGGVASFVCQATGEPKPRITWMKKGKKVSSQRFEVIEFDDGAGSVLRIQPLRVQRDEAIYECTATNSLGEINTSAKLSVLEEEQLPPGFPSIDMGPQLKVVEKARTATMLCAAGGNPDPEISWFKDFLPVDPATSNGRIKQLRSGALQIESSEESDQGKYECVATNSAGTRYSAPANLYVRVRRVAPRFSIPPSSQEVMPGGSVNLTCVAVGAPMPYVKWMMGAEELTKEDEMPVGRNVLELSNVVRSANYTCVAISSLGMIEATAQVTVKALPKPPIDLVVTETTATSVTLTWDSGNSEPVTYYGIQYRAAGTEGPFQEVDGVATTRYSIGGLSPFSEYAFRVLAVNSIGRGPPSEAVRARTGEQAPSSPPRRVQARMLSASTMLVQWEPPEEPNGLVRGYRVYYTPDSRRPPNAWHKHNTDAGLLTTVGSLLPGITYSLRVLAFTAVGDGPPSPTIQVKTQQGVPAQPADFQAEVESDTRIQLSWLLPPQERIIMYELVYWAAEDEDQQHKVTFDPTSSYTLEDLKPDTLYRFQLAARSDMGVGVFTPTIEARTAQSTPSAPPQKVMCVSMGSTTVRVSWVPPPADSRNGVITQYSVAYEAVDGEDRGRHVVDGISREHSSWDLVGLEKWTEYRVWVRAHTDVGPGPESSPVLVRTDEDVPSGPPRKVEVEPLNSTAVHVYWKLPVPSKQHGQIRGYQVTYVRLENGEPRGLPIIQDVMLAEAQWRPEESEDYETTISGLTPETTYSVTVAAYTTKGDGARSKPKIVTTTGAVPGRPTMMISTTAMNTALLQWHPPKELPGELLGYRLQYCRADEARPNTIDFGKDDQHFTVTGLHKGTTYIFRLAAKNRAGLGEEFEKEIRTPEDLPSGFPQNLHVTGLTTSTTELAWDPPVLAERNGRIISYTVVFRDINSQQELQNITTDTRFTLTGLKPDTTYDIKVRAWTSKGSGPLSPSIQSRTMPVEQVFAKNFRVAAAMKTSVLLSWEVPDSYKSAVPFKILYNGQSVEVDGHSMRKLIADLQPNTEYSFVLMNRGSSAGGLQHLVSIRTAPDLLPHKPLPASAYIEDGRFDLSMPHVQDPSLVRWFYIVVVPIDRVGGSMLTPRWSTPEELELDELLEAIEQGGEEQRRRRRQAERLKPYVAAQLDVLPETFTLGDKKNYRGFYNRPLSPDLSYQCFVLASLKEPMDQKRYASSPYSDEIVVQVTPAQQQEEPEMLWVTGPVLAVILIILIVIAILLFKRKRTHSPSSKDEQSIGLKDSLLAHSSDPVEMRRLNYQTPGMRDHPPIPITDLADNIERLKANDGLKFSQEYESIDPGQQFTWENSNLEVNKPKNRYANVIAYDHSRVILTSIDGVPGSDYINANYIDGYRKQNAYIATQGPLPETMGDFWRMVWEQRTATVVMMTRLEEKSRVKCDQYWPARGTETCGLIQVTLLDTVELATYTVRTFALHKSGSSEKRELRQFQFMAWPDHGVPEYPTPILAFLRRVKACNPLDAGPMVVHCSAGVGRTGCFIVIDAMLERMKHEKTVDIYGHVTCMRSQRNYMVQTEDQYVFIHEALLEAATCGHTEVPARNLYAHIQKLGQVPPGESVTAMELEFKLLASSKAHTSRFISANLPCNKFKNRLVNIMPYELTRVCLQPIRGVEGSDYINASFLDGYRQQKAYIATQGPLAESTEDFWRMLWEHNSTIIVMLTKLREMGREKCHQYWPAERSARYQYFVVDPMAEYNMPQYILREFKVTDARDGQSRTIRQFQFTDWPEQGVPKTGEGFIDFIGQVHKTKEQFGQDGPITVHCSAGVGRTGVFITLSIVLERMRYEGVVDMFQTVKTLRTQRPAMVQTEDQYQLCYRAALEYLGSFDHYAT
# How it was run: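 Cell-free fluorescence enzyme assay with recombinant protein and substrate; product separated by electrophoretic mobility shift. Read 1 h after dosing, single 25 uM duplicate screen, then concentration-response up to 50 uM; loss of signal vs DMSO.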
# [2] = molecular target: human Raf-1 Proto-Oncogene, serine/threonine Kinase (RAF1), RAF1 (gene 5894) (UniProt P04049); assay: NVS_ENZ_hRAF1: NovaScreen (NVS) Enzymatic Assay for human Raf-1 Proto-Oncogene, serine/threonine Kinase (RAF1) (AID 2283216)
# Sequence of human Raf-1 Proto-Oncogene, serine/threonine Kinase (RAF1), RAF1 (gene 5894) (P04049 whole entry, looked up): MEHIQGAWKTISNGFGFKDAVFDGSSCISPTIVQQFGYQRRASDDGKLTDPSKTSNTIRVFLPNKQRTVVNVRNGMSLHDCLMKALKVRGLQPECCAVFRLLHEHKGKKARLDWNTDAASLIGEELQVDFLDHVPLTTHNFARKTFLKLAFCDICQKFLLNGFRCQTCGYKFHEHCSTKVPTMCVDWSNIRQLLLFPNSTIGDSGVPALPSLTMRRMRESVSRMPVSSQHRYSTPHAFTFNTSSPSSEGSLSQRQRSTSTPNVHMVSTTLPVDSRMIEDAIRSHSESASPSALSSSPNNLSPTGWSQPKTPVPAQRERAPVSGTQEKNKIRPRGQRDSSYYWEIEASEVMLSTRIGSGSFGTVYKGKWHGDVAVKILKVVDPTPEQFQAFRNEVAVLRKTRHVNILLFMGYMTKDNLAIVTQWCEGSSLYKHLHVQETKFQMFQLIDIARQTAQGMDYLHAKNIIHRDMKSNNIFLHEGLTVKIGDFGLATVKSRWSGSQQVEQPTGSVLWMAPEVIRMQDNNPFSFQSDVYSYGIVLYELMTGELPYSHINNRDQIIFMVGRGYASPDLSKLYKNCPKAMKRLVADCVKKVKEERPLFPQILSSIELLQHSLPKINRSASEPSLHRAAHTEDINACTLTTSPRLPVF
# How it was run: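 Cell-free recombinant kinase with specific fluorescent substrate, product separated by electrophoretic mobility shift; read 1 h after dosing. Primary screen at 25 uM in duplicate; hits then run in concentration-response up to 50 uM, fitted as loss of signal versus DMSO.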
# [3] = molecular target: human Sirtuin 1 (SIRT1), SIRT1 (gene 23411) (UniProt Q96EB6); assay: NVS_ENZ_hSIRT1: NovaScreen (NVS) Enzymatic Assay for human Sirtuin 1 (SIRT1) (AID 2283219)
# Experimental: NVS_ENZ_hSIRT1 is a biochemical, single-readout assay that uses extracted gene-proteins in a cell-free assay. Measurements were taken 1 hour after chemical dosing in a 384-well plate.NVS_ENZ_hSIRT1 is one of one assay component(s) measured or calculated from the NVS_ENZ_hSIRT1 assay. It is designed to make measurements of enzyme activity, a form of enzyme reporter, as detected with fluorescence intensity signals by Fluorescence and electrophoretic mobility shift technology.Data from the assay component NVS_ENZ_hSIRT1 was analyzed into 1 assay endpoint. This assay endpoint, NVS_ENZ_hSIRT1, was analyzed in the positive analysis fitting direction relative to DMSO as the negative control and baseline of activity. Using a type of enzyme reporter, loss-of-signal activity can be used to understand changes in the enzymatic activity as they relate to the gene SIRT1. Furthermore, this assay endpoint can be referred to as a primary readout, because this assay has produced multiple assay endpoints where this one serves a enzymatic activity function. To generalize the intended target to other relatable targets, this assay endpoint is annotated to the hydrolase intended target family, where the subfamily is protein deacetylase. […]
# [4] = molecular target: human Rho Associated Coiled-coil Containing Protein Kinase 1 (ROCK1), ROCK1 (gene 6093) (UniProt Q13464); assay: NVS_ENZ_hROCK1: NovaScreen (NVS) Enzymatic Assay for human Rho Associated Coiled-coil Containing Protein Kinase 1 (ROCK1) (AID 2283214)
# Sequence of human Rho Associated Coiled-coil Containing Protein Kinase 1 (ROCK1), ROCK1 (gene 6093) (Q13464 whole entry, looked up): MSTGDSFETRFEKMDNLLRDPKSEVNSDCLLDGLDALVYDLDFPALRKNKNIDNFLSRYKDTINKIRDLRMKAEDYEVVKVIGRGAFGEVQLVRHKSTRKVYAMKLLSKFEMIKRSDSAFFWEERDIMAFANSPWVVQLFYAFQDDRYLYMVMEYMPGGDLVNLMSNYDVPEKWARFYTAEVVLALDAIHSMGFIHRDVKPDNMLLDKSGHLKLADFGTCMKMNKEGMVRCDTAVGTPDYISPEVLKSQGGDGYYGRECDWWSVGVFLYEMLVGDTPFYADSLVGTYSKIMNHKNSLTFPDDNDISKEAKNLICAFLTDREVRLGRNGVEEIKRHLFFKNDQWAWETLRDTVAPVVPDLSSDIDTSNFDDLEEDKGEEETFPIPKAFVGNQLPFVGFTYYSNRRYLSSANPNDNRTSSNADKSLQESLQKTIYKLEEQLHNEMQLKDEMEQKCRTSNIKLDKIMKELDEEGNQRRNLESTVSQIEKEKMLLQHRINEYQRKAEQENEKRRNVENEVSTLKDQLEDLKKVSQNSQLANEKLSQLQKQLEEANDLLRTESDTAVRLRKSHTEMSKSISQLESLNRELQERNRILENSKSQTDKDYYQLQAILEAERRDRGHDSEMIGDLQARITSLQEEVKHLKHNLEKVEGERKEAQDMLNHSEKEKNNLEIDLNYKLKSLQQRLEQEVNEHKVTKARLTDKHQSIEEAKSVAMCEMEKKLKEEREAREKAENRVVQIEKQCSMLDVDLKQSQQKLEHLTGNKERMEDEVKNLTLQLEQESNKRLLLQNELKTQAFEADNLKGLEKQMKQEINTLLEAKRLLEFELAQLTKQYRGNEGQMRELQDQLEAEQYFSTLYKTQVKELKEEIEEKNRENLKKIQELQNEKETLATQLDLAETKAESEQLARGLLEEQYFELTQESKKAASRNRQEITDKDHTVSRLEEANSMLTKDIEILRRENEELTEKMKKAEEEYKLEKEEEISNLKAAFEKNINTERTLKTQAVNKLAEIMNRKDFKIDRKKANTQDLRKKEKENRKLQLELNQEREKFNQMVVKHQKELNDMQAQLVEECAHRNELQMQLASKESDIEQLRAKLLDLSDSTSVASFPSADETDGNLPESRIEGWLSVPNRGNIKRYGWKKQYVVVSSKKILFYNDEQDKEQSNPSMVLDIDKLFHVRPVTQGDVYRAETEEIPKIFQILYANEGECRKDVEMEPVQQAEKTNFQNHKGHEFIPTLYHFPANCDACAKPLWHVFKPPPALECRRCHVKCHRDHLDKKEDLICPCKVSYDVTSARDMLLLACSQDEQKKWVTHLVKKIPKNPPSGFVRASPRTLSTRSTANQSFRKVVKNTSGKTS
# How it was run: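 Cell-free recombinant human ROCK1 activity assay; fluorescent substrate and product separated by electrophoretic mobility shift, read 1 h after dosing. Screened in duplicate at 25 uM; loss of signal versus DMSO baseline scored as inhibition.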
# [5] = molecular target: human Protein Tyrosine Phosphatase Receptor Type B (PTPRB), PTPRB (gene 5787) (UniProt P23467); assay: NVS_ENZ_hPTPRB: NovaScreen (NVS) Enzymatic Assay for human Protein Tyrosine Phosphatase Receptor Type B (PTPRB) (AID 2283211)
# Experimental: NVS_ENZ_hPTPRB is a biochemical, single-readout assay that uses extracted gene-proteins in a cell-free assay. Measurements were taken 1 hour after chemical dosing in a 384-well plate.NVS_ENZ_hPTPRB is one of one assay component(s) measured or calculated from the NVS_ENZ_hPTPRB assay. It is designed to make measurements of enzyme activity, a form of enzyme reporter, as detected with fluorescence intensity signals by Fluorescence and electrophoretic mobility shift technology.Data from the assay component NVS_ENZ_hPTPRB was analyzed into 1 assay endpoint. This assay endpoint, NVS_ENZ_hPTPRB, was analyzed in the positive analysis fitting direction relative to DMSO as the negative control and baseline of activity. Using a type of enzyme reporter, loss-of-signal activity can be used to understand changes in the enzymatic activity as they relate to the gene PTPRB. Furthermore, this assay endpoint can be referred to as a primary readout, because this assay has produced multiple assay endpoints where this one serves a enzymatic activity function. To generalize the intended target to other relatable targets, this assay endpoint is annotated to the phosphatase intended target family, where the subfamily is receptor tyrosine phosphatase.
# Binding assays used specific radioligands (tritiated, iodinated) with non-radioactive competitive displacement ligands in agonist or antagonist protocols (as indicated) and various reference compounds and inhibitors to titrate specific binding to receptors and transporters. Most enzyme assays (CYPs, kinases, phosphatases, proteases, HDACs) used recombinant protein and specific substrates (fluorescence mostly, some colorimetric and radioactive) and inhibitors, followed by a biochemical separation of substrate and product. All assays for the biochemical HTS were initially run in duplicate at a single concentration (10 uM for CYP450 assays and 25 uM for all others). […] Each assay was run with positive and negative controls, and concurrent controls on every plate. […]
# [6] = molecular target: human Sirtuin 3 (SIRT3), SIRT3 (gene 23410) (UniProt Q9NTG7); assay: NVS_ENZ_hSIRT3: NovaScreen (NVS) Enzymatic Assay for human Sirtuin 3 (SIRT3) (AID 2283222)
# Sequence of human Sirtuin 3 (SIRT3), SIRT3 (gene 23410) (Q9NTG7 whole entry, looked up): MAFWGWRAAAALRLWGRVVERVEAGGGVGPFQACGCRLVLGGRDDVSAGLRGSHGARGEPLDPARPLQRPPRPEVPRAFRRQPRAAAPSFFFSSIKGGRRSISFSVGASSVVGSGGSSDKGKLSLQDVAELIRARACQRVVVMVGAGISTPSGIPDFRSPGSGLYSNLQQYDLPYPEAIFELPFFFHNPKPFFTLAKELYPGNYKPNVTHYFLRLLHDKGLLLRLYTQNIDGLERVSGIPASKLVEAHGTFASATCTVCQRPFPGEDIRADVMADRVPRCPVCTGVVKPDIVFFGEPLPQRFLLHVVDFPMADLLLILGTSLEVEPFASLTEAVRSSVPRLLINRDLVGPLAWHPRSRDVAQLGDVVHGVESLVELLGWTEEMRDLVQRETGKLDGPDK
# How it was run: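 Cell-free enzyme assay with recombinant protein and fluorescent substrate, product separated by electrophoretic mobility shift; read 1 hour after dosing. Screened in duplicate at 25 uM, then singleton concentration-response up to 50 uM; loss of signal versus DMSO.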
# [7] = molecular target: human Tropomyosin Receptor Kinase A (TRKA), NTRK1 (gene 4914) (UniProt P04629); assay: NVS_ENZ_hTrkA: NovaScreen (NVS) Enzymatic Assay for human Tropomyosin Receptor Kinase A (TRKA) (AID 2283224)
# Sequence of human Tropomyosin Receptor Kinase A (TRKA), NTRK1 (gene 4914) (P04629 whole entry, looked up): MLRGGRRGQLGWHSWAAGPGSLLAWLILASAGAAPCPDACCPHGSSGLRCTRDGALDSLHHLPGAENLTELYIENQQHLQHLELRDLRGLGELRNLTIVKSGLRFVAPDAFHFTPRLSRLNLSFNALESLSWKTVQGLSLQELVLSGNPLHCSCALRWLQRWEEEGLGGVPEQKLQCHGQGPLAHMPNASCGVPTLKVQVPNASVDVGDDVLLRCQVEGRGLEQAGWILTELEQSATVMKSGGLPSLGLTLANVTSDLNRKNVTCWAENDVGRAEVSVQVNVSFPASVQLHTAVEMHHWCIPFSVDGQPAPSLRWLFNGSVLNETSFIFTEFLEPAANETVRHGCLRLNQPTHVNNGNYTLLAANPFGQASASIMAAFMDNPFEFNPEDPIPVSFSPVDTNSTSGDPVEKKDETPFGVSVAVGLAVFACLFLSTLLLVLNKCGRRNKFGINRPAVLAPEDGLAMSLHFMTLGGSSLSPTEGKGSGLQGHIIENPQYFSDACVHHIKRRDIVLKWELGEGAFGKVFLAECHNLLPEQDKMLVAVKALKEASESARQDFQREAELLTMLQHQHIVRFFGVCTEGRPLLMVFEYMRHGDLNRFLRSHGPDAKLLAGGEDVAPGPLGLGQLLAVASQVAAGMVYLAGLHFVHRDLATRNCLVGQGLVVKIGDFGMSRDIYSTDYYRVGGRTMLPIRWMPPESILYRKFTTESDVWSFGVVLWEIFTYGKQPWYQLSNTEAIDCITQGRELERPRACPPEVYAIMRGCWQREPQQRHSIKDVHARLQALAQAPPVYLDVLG
# How it was run: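 Recombinant human TrkA activity read after 1 h by fluorescence with electrophoretic mobility shift separating substrate and product. Primary screen in duplicate at 25 uM; actives were rerun in concentration-response up to 50 uM. Loss of signal versus DMSO.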
# [8] = molecular target: human Sirtuin 2 (SIRT2), SIRT2 (gene 22933) (UniProt Q8IXJ6); assay: NVS_ENZ_hSIRT2: NovaScreen (NVS) Enzymatic Assay for human Sirtuin 2 (SIRT2) (AID 2283217)
# How it was run: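 Cell-free recombinant human SIRT2, fluorescent substrate with product separated by electrophoretic mobility shift, 1 hr. Screened in duplicate at 25 uM; hits rerun singly in concentration-response up to 50 uM, relative to DMSO.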
# [9] = molecular target: human SRC Proto-Oncogene, Non-receptor Tyrosine Kinase (SRC), SRC (gene 6714) (UniProt P12931); assay: NVS_ENZ_hSRC: NovaScreen (NVS) Enzymatic Assay for human SRC Proto-Oncogene, Non-receptor Tyrosine Kinase (SRC) (AID 2283223)
# How it was run: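 Cell-free kinase activity assay with fluorescent substrate, product separated by electrophoretic mobility shift, read 1 h after dosing. Duplicate single point at 25 uM, then concentration-response up to 50 uM; loss of signal versus DMSO.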
# [10] = molecular target: human Protein Tyrosine Phosphatase Receptor Type M (PTPRM), PTPRM (gene 5797) (UniProt P28827); assay: NVS_ENZ_hPTPRM: NovaScreen (NVS) Enzymatic Assay for human Protein Tyrosine Phosphatase Receptor Type M (PTPRM) (AID 2283215)
# How it was run: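 Cell-free recombinant PTPRM with fluorogenic substrate; product separated from substrate by electrophoretic mobility shift and read by fluorescence, 1.33 h after dosing. Primary screen single concentration (25 uM) in duplicate; actives retested in concentration series; loss of signal versus DMSO.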
compound,measurement,setting,value
CN=C=S,outcome,[1],inactive
same,outcome,[2],inactive
same,outcome,[3],inactive
CCOC(=O)C(C)OC(=O)c1cc(Oc2ccc(C(F)(F)F)cc2Cl)ccc1[N+](=O)[O-] (stereo not given),outcome,[4],inactive
same,outcome,[2],inactive
COc1ccc(-c2ccccc2)cc1NNC(=O)OC(C)C,outcome,[2],inactive
O=c1n(Cl)c(=O)n(Cl)c(=O)n1Cl,outcome,[5],inactive
COP(=S)(OC)SCn1nnc2ccccc2c1=O,outcome,[1],inactive
same,outcome,[2],inactive
CCCCC(C#N)(Cn1cncn1)c1ccc(Cl)cc1 (stereo not given),AC50,[6],10.4 µM (active)
same,AC50,[7],19.5 µM (active)
COC(=O)c1c(C(F)F)nc(C(F)(F)F)c(C2=NCCS2)c1CC(C)C,outcome,[2],inactive
COC(=O)N(C(=O)N1CO[C@@]2(C(=O)OC)Cc3cc(Cl)ccc3C2=N1)c1ccc(OC(F)(F)F)cc1,AC50,[7],28.7 µM (active)
CCCCOCN(C(=O)CCl)c1c(CC)cccc1CC,outcome,[4],inactive
COP(=S)(OC)Oc1ccc([N+](=O)[O-])c(C)c1,AC50,[8],12.1 µM (active)
CCCCC(O)(Cn1cncn1)c1ccc(Cl)cc1Cl (stereo not given),AC50,[8],15.9 µM (active)
same,outcome,[6],inactive
same,AC50,[7],21.9 µM (active)
Clc1nc(Cl)nc(Nc2ccccc2Cl)n1,outcome,[6],inactive
same,AC50,[7],7.05 µM (active)
CCCN(CC)CC1COC2(CCC(C(C)(C)C)CC2)O1 (stereo not given),outcome,[9],inactive
CC(C)Nc1nc(Cl)nc(NC(C)C)n1,outcome,[7],inactive
CC1(C)C(C=C(Cl)Cl)C1C(=O)OC(C#N)c1cccc(Oc2ccccc2)c1 (stereo not given),outcome,[2],inactive
same,outcome,[6],inactive
CCOP(=S)(OCC)Oc1nc(Cl)n(C(C)C)n1,outcome,[4],inactive
O=C1C2CC=CCC2C(=O)N1SC(Cl)(Cl)Cl (stereo not given),outcome,[10],inactive
same,AC50,[8],13 µM (active)
same,AC50,[3],13.3 µM (active)
same,AC50,[6],39.5 µM (active)
CCCC(=NOCC)C1=C(O)CC(CC(C)SCC)CC1=O (stereo not given),outcome,[5],inactive
same,outcome,[1],inactive
same,outcome,[10],inactive
same,outcome,[2],inactive
N#Cc1c(Cl)cccc1Cl,outcome,[5],inactive
same,outcome,[1],inactive
CS(=O)(=O)c1ccc(C(=O)C2C(=O)CCCC2=O)c([N+](=O)[O-])c1,outcome,[2],inactive
CCOc1nc(F)cc2nc(S(=O)(=O)Nc3c(Cl)cccc3Cl)nn12,outcome,[1],inactive
CCC(C)n1c(=O)[nH]c(C)c(Br)c1=O (stereo not given),outcome,[1],inactive
CN/C(=N\[N+](=O)[O-])NCc1cnc(Cl)s1,outcome,[2],inactive
CC(C)(C)C(=O)C(Oc1ccc(Cl)cc1)n1cncn1 (stereo not given),outcome,[9],inactive
